Assay results from PubChem BioAssay (NCI).
The panel holds about 79,000 compounds, 15% with a hit somewhere; the sample as a whole holds those more often. Unmarked numbers belong to inactive results. Calls of active or inactive are those of the source. Rule as the data show it: active = growth inhibition above about 70%; inactive = the rest.

Columns and labels:
[1] = NCI Yeast Anticancer Drug Screen. Data for the rad50 strain (AID 155);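 also: 0% = growth of vehicle-only cultures of the same strain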; conditions: S. cerevisiae rad50 strain growth inhibition; at 50.0 µM; active compounds read high
Method in brief: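 Yeast carrying a defined DNA repair defect were exposed to test compounds, and growth was compared with vehicle-treated controls to give percent inhibition.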

[2] = NCI Yeast Anticancer Drug Screen. Data for the mec2-1 strain (AID 157); conditions: S. cerevisiae mec2-1 strain, at 50.0 µM, active compounds read high
Method in brief: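 Vehicle-treated cultures served as reference for growth inhibition of compound-exposed mec2-1 yeast.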

[3] = NCI Yeast Anticancer Drug Screen. Data for the sgs1 mgt1 strain (AID 161);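 also: 0% = growth of cultures given vehicle only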; conditions: S. cerevisiae sgs1 mgt1 strain, at 50.0 µM, active compounds read high
Method in brief: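 Inhibition of yeast growth, normalised to vehicle-treated controls, is reported for a strain bearing genetic alterations in DNA damage repair.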

[4] = NCI Yeast Anticancer Drug Screen. Data for the cln2 rad14 strain (AID 165);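 also: 0% = growth equal to vehicle treated cultures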; conditions: S. cerevisiae cln2 rad14 strain, at 50.0 µM, active compounds read high
Method in brief: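 Each compound was tested on cln2 rad14 yeast. Inhibition of growth was calculated against vehicle-exposed controls.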

[5] = NCI Yeast Anticancer Drug Screen. Data for the bub3 strain (AID 167); conditions: S. cerevisiae bub3 mutant strain, at 50.0 µM, active compounds read high
Method in brief: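 Compounds were applied to a genetically altered yeast strain carrying a cell-cycle control defect. Growth inhibition was scored against vehicle-treated controls.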

[6] = NCI Yeast Anticancer Drug Screen. Data for the mlh1 rad18 strain (AID 175); conditions: S. cerevisiae mlh1 rad18 strain growth inhibition; at 50.0 µM; active compounds read high
Method in brief: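 Vehicle-treated cultures served as the reference for growth inhibition in a yeast strain carrying DNA damage repair alterations exposed to each compound.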

| SMILES | growth inhibition [1] | growth inhibition [2] [%] | growth inhibition [3] [%] | growth inhibition [4] [%] | growth inhibition [5] [%] | growth inhibition [6] |
| --- | --- | --- | --- | --- | --- | --- |
| Cc1ncc(-c2ccccc2)o1 | -20.2% | -21.2 | -1.75 | -7 | -19.9 | -15.7% |
| COc1ccc(CNc2cnc3ccc(N)cc3n2)cc1OC | -36.9% | -55.1 | -40.2 | 5.55 | -25 | -30.9% |
| COc1ccc2c(c1)CN(C)c1ccc(OC)cc1CN2C | 10.7% | -18.6 | 12.2 | 12.4 | 12.5 | 24.6% |
| CCO/C=C1/N=C(c2cc([N+](=O)[O-])cc([N+](=O)[O-])c2C)OC1=O | 10.6% | 6.85 | -6.45 | -58.2 | -35 | 15.1% |
| CCC(=O)C(=O)c1ccccc1 | -12.9% | -6.5 | -0.4 | -2.35 | -1.05 | 3.2% |
| CCOCCOCCOC(=O)c1ccccc1O | -6.75% | 1.45 | -4.4 | -14.5 | 11.2 | 4.4% |
| O=c1[nH]cc(NS(=O)(=O)O)c(=O)[nH]1 | -2.15% | -5.4 | 6.5 | 1.45 | 2.95 | -0.55% |
| CC(=O)OC1OC(COC(=O)c2ccccc2)C(OC(=O)c2ccccc2)C1OC(=O)c1ccccc1 (stereo unspecified) | -60.6% | -12.8 | -13.2 | -33.9 | -0.65 | 2.95% |
| CC(=O)OCC1OC(OC(C)=O)C(NC(=O)CNC(=O)OCc2ccccc2)C(OC(C)=O)C1OC(C)=O (stereo unspecified) | 21.8% | 2.8 | -16.9 | 7.8 | -4.75 | 4.35% |
| CC(C)(C)C1CCCC(=O)C1 (stereo unspecified) | 8.3% | -5.15 | 3.5 | 10.3 | 6.85 | 3.15% |
| CCCCCCC(=O)/C=C/c1ccc(OCc2ccccc2)c(OCc2ccccc2)c1 | 33.9% | -2.6 | 18.5 | 23.9 | -2.15 | 16.1% |
| FC1C2=C(SC1(F)F)C1CCC2C1 (stereo unspecified) | 4.9% | -2.2 | 28.1 | 17.9 | -4.05 | 12.9% |
| Nc1ccc(S(=O)(=O)S(=O)(=O)c2ccc(N)cc2)cc1 | -0.1% | 1.95 | -3.55 | 12.4 | -0.9 | -2.95% |
| COCn1cnc2c(ccn2C2OC(CO)C(O)C2O)c1=O (stereo unspecified) | -25.4% | 0 | -8.9 | -2.1 | 4 | 4.55% |
| Cc1cc(C(C)(C)C)ccc1S(=O)(=O)/C=C/c1ccccc1 | -18.6% | -23.1 | -6.1 | 0.45 | -1.7 | -26.1% |
| C[N+]1(C)CCC(c2ccccc2)(c2ccccc2)C(O)C1 (stereo unspecified) | -8.85% | 40.7 | 0 | -0.2 | -8.5 | 1.5% |
| COc1ccccc1N=NNc1ccc(S(=O)(=O)NC(C)=O)cc1 | 14.9% | -28.5 | -1.1 | -0.6 | -15 | 0.55% |
| CCCCCCc1ccccn1 | 4.6% | 9.3 | 9.6 | -1.6 | -1.4 | 17.8% |
| COc1ccc2c(c1)c1ccc3c(c1n2C)C(=O)C=CC3=O | 8.4% | -1.6 | 43 | 11 | 4.8 | 15.7% |
| Cc1cnc(Sc2ncccc2[N+](=O)[O-])nc1 | 33% | 5.75 | 22.8 | 25.6 | -3.1 | 6.7% |
| CC(C)(C)c1ccc(-c2cc3nc(-c4ccccc4)cc(=O)n3[nH]2)cc1 | -8.05% | -30.3 | 10.5 | 5.9 | 10.8 | -0.55% |

| SMILES | growth inhibition [1] | growth inhibition [2] [%] | growth inhibition [3] [%] | growth inhibition [4] [%] | growth inhibition [5] [%] | growth inhibition [6] |
| --- | --- | --- | --- | --- | --- | --- |
| CN1CCC(CC(O)(c2ccccc2)C2CCCCC2)C1 (stereo unspecified) | -5.9% | -14.1 | -2.3 | -24.4 | 4.2 | -20.9% |
| O=C(O)/C(=C\c1ccccc1[N+](=O)[O-])c1ccc(C(F)(F)F)cc1 | 4% | -15.9 | 1.95 | 7.1 | 10.7 | -18.9% |
| Cc1ccc(-c2nc(SCc3ccc(Cl)cc3)[nH]c(=O)c2CCO)cc1 | 55.5% | 14.3 | 38.8 | 34.4 | 47.7 | 32.2% |
| CCCCSC(N)=O | -1.5% | 0 | -15.1 | 10.7 | 17.3 | 11.2% |
| CC(C)(C)c1ccc(OCCOCCCl)c(Cl)c1 | 17.1% | 15.4 | 14.6 | -19.9 | 8.65 | 15.2% |
| N#Cc1ccc(OC(=O)Nc2ccccc2Cl)cc1 | 0.5% | -8.6 | 21.4 | 26.4 | 15.4 | 13.8% |
| CC(CCC(=O)O)(CCC(=O)O)C(=O)O | 4.2% | 3.85 | -0.8 | -15.6 | 3.7 | -1.9% |
| O=C(O)C(C(C(=O)O)P(=O)(O)O)P(=O)(O)O (stereo unspecified) | -17.9% | -30.8 | -50.6 | -38.8 | -12.2 | -62.3% |
| COc1cc(O)c(C(C)c2ccccc2)cc1N=NC(N)=O (stereo unspecified) | 17.1% | 16.4 | 19.3 | 32.8 | 43.4 | 45.5% |
| CN(C)CCCNc1cc[n+](C)c2cccc([N+](=O)[O-])c12 | 27.1% | 15.4 | 31.4 | 20.4 | 13.8 | 27.3% |
| COc1ccc2cc(CC(=O)c3ccccc3)ccc2c1 | -24.2% | -6.95 | -11.2 | -37.8 | -17.1 | -3.5% |
| O=C(OCCN1C(=O)c2cccc3c(Br)ccc(c23)C1=O)OCc1ccccc1 | 86.2% (active) | 48.5 | 60.1 | 49.4 | 61.7 | 70.3% (active) |
| CN(C)Cc1cc(CN(C)C)cc(CN(C)C)c1 | 0.3% | 15.8 | 3.45 | -22.9 | -11.2 | -19.8% |
| O=C(O)c1c[nH]c2ccc([N+](=O)[O-])cc2c1=O | -21% | -12.8 | -11.9 | 11.7 | -14 | -7.95% |
| ClCc1ccc(CCc2ccc(CCl)cc2)cc1 | 17.9% | -17.9 | 22.6 | -44.9 | 16.3 | 8.15% |
| N#Cc1c2c(c(N=P(c3ccccc3)(c3ccccc3)c3ccccc3)n3c1nc1ccccc13)CCCC2 | 44.6% | 5.5 | 14.9 | 41.9 | 30 | 26.9% |
| NC(=O)c1ccc(Cl)cc1C(N)=O | -6.55% | 17.9 | 7.1 | -24.1 | -0.05 | -2.25% |
| CCC(C)NC(=O)C(C)C (stereo unspecified) | 2.7% | -3.6 | -2.9 | -32.8 | -3.3 | 16.4% |
| C[N+]1(C)C/C(=C\c2ccc(O)cc2)C(=O)/C(=C/c2ccc(O)cc2)C1 | -0.75% | -16.3 | 4.05 | -6 | -9.75 | -14.2% |
| CCOC(=O)C1=C(C(=O)c2ccc(C)cc2)C(c2c(Cl)cccc2Cl)C(C(=O)c2ccc(C)cc2)=C(C(=O)OCC)N1 | 18.4% | 21.1 | 37.8 | 44.5 | 54.9 | 38% |
